Rows were chosen to be rich in hits. Some 3.5% of all compounds tested hit in one or more screens of this group.
MITF inh: MITF inhibitors, primary screen, biochemical, AlphaScreen, human; Microphthalmia-associated transcription factor (Homo sapiens), O75030; AlphaScreen MITF homodimerization, bead proximity signal; inhibition, % at 2.6 µM; 650,000 compounds, 0.91% hits; AID 1259374, 2018; in the data active means inhibition above about 50%;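 further: 0% = vehicle wells with protein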
Target sequence (O75030 whole entry, looked up): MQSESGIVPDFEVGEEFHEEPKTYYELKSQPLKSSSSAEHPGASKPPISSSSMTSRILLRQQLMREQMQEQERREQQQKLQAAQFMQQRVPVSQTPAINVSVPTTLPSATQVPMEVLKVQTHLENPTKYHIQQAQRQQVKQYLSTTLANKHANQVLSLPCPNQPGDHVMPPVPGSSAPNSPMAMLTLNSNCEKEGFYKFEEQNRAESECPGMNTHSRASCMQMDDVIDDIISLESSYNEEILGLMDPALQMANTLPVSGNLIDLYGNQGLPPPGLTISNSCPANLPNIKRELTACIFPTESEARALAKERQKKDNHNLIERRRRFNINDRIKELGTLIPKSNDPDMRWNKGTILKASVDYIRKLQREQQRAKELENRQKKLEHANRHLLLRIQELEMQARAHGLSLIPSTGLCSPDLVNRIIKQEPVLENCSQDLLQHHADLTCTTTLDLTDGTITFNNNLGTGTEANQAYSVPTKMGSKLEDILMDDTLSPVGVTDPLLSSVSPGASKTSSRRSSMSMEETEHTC
FBW7 activator: FBW7 E3 ligase activators, primary screen, biochemical, AlphaScreen, human; 650,000 compounds, 0.13% hits; normalized activity (activation), % at 26.1 µM; AlphaScreen FBW7–phospho-cyclin E peptide binding, activator screen; in the data active means normalized activity above about 1.9%;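 further: purified mutant Fbw7 with reduced substrate affinity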
GPR151 ag: activators of human GPR151, primary screen, cell-based, PathHunter beta-arrestin, luminescence. activation, % at 11.2 µM. 650,000 compounds, 1% hits. PathHunter beta-arrestin GPR151 cells; in the data active means activation above about 4.9%;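 further: 0% = median of compound wells and 100% = cells with positive control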
TEAD-YAP block: TEAD-YAP interaction inhibition, primary screen, TEAD-YAP interaction inhibitor project, luminescence, HEK-TIYL cells; TEAD-Gal4/YAP UAS-luciferase luminescence; inhibition, % at 9.12 µM; 640,000 compounds, 1.4% hits; AID 1259422, 2018; in the data active means inhibition above about 32%;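 further: 0% = median of test compound wells and 100% = reference inhibitor wells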
MITF confirm: MITF inhibitors, retest of hits, confirmation, biochemical, AlphaScreen, triplicate | shares compounds with MITF inh | AlphaScreen MITF homodimerization, biotin/His-MITF beads | inhibition, % at 2.6 µM | 4,700 compounds, 16% hits;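 active means inhibition above a cutoff derived from the DMSO control wells, cut at about 28% in these data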;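 further: 0% = MITF dimer wells with DMSO only; inhibitors lower the bead chemiluminescence by keeping MITF from dimerizing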
AlphaScreen DR: AlphaScreen optical interference compounds, dose response, counter-screen, biochemical, HTS; shares compounds with MITF inh; AlphaScreen optical interference counterscreen, cell-free; 480 compounds, 6% hits; AID 1259373, 2018; IC50, µM; call rule not given here
AlphaScreen intf2: AlphaScreen optical interference compounds, counter-screen for MITF inhibitor project, biochemical, triplicate; shares compounds with MITF inh; LysRS AlphaScreen counterscreen, signal interference; inhibition, % at 2.6 µM; 4,700 compounds, 7.6% hits;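 active means inhibition above a cutoff derived from the DMSO control wells, cut at about 30% in these data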
Starred values were filed as active, the others as inactive; · = no result given.

SMILES	MITF inh	FBW7 activator	GPR151 ag	TEAD-YAP block	MITF confirm	AlphaScreen intf2	others
CC1CCC(C(=O)NC(C(=O)NCCCN2CC(C)CC(C)C2)C(C)C)CC1 (stereo not drawn)	16	0	0	7	·	·
O=C(/C=C/c1ccco1)NCc1cccc(CNC(=O)/C=C/c2ccco2)c1	74*	0	2	4	82*	16	AlphaScreen DR=>6.5
O=C(CNCCc1ccc(Cl)cc1)Nc1ccccc1N1CCOCC1	65*	0	0	-13	-1	18
CN(C)C(CNCC(=O)NC1CCCc2ccccc21)c1ccccc1 (stereo not drawn)	76*	0	0	6	22	56*
COc1ccc(CN2CCN(Cc3ccc(Cl)cc3)CC2)c(OC)c1OC	82*	0	-1	10	10	18
CN1CCN(CCOc2ccc(Cl)cc2C(C)(C)C)CC1	79*	0	-2	1	16	20
Cc1cc2c(cc1S(=O)(=O)C(C)CC(=O)N1CCc3ccccc3C1)OCC(=O)N2 (stereo not drawn)	12	0	-2	4	·	·
COc1ccc(CN2CCN(Cc3ccccc3C)CC2)c(OC)c1	83*	0	0	10	10	4
O=C(O)Cn1c2ccccc2c2cn[nH]c(=O)c21	5	0	2	11	·	·
CN(CCc1ccccn1)Cc1ccccc1Br	81*	0	0	3	1	11
N#Cc1cc([N+](=O)[O-])ccc1NCC1COc2ccccc2O1 (stereo not drawn)	20	0	-2	-45	·	·
COc1ccc(Cl)cc1C(=O)OCC(=O)NC(=O)CN1CCCC1=O	26	0	0	-1	·	·
COc1ccc(Nc2nc(-c3ccc(OC)cc3)no2)cc1	1	0	-1	-35	·	·
O=C(NC(c1ccccc1)c1ccccc1)N1CCC(Cn2cnc3ccccc32)CC1	56*	0	0	3	5	12
COc1ccc(CCNC(=O)CCn2c(SCC(=O)Nc3cccc(C(F)(F)F)c3)nc3ccccc3c2=O)cc1OC	56*	0	1	4	-9	-2
COc1cc2nc(CN(C)Cc3nccs3)nc(N)c2cc1OC	73*	0	1	5	48*	100*
CC1CCCC(N2CCN(Cc3ccccc3[N+](=O)[O-])CC2)C1 (stereo not drawn)	82*	0	0	0	2	-2
CCOC(=O)c1sc2nc(SCC(=O)NC3CCCCC3)n(Cc3ccc(Cl)c(Cl)c3)c(=O)c2c1C	9	0	1	-1	·	·
O=C(Nc1nc(-c2ccc(Cl)cc2Cl)cs1)c1cc(-c2ccccc2)nc2ccccc12	10	0	-1	-2	·	·
COc1cc(OC)c(OC)cc1CN1CCN(Cc2ccc(C)cc2C)CC1	70*	-1	0	1	8	6
CC(OC(=O)CSCc1cccc(Cl)c1)C(=O)Nc1ccc(C(N)=O)cc1 (stereo not drawn)	-8	0	-1	2	·	·
CC(=O)Nc1ccc(C(=O)NC(CC(=O)O)c2cccc([N+](=O)[O-])c2)cc1 (stereo not drawn)	60*	0	1	7	-2	1
CN(CCc1ccccn1)S(=O)(=O)c1ccc(F)cc1	75*	0	1	-2	2	2
COc1cc(C(=O)O)c(C2Oc3ccccc3C3CC(c4ccccc4)=NN32)cc1OC (stereo not drawn)	16	0	-1	-31	·	·
Cc1c(Cc2ccccc2)c(N2CCC(C)CC2)n2c(nc3ccccc32)c1C#N	13	0	0	5	·	·
SMILES	MITF inh	FBW7 activator	GPR151 ag	TEAD-YAP block	MITF confirm	AlphaScreen intf2	others
COc1ccc(N2C(=O)c3ccccc3NC2c2ccc(Br)cc2)cc1 (stereo not drawn)	8	0	1	4	·	·
O=C1N[C@@H](Cc2cnc[nH]2)C(=O)N2CCN(Cc3cnn(-c4ccccc4Cl)c3)C[C@H]12	2	0	0	2	·	·
Cc1ccc2nc(C3CCN(S(=O)(=O)c4ccc5c(c4)OCCO5)CC3)[nH]c2c1	66*	0	1	8	12	19
Clc1ccc(-n2ncnc2-c2cccc(Br)c2)cc1	-1	0	0	1	·	·
C=CCOC(=O)COc1ccc2c(CC)cc(=O)oc2c1	76*	0	-1	-1	8	7
CC(C)=CCN1CCc2nnc(CNC(=O)c3ccccn3)n2CC1	3	0	0	0	·	·
Cc1ccc(Oc2ccc(S(=O)(=O)N3CCOCC3)cc2S(=O)(=O)N2CCOCC2)c(-n2nc3ccccc3n2)c1	0	0	0	2	·	·
CC(C)n1cnc2c(NCc3nc4ccccc4[nH]3)nc(-c3csc4ccccc34)nc21	13	1	-1	16	·	·
COC(CNc1cc(-c2ccccn2)nc(-c2ccccn2)n1)OC	114*	-1	0	22	116*	100*
CCN(CCN(C)C)Cc1ccc(F)c(F)c1	60*	0	-1	3	0	-5
Cc1nnc(SCC(=O)Nc2ccc3nc(SCC(=O)Nc4ccc(C)c(Cl)c4)sc3c2)s1	6	0	3	5	·	·
COc1ccc(CN(C)CCc2ccccn2)c(OC)c1OC	58*	0	1	0	13	15
O=C(Nc1ccc(-c2ccc3nnc(-c4ccncc4)n3n2)cc1)c1ccc(Cl)cc1	8	0	2	8	·	·
O=C(COc1cc(Cl)c(Cl)cc1Cl)NCc1cccnc1	0	0	0	-7	·	·
O=C1C(Nc2ccc(F)cc2)=C(N2CCOCC2)C(=O)c2ccccc21	15	0	-1	-22	·	·
O=C(Nn1cnnc1)c1sc2cccc(F)c2c1Cl	11	1	-2	1	·	·
O=C(CCS(=O)(=O)c1ccc(Br)s1)NCCc1ccc(Cl)cc1	7	0	-1	4	·	·
Cc1sc2ncnc(N(C)CCc3ccccn3)c2c1C	73*	0	0	2	4	2
CCOC(=O)N1CCN(C(=O)C2CCN(Cc3ccc(OC)c(OC)c3)CC2)CC1	52*	0	2	2	8	22
CC(C)c1ccc(C2N(Cc3ccccc3)CCN2Cc2ccccc2)cc1	-1	0	2	3	·	·
O=[N+]([O-])c1ccc(N2CCN(CCOCCO)CC2)c([N+](=O)[O-])c1	56*	0	-1	-2	-5	-3
O=C(c1ccccc1)c1ccc(OCCCN2CCCC2)cc1	53*	0	-1	8	0	0
O=[N+]([O-])c1ccccc1CN1CCCC1	14	0	1	-8	·	·
Cc1cccc(N2CCN(C(=O)c3ccc(Sc4ccc(Br)cc4)c([N+](=O)[O-])c3)CC2)c1C	12	0	-1	4	·	·
CC(C)(C)C1CCC(OC(=O)Nc2ccccc2)CC1 (stereo not drawn)	-11	0	1	-9	·	·

High-throughput results: PubChem, The Scripps Research Institute Molecular Screening Center
